High-throughput results as filed in PubChem.
POLH inh – qHTS for Inhibitors of Polymerase Eta; DNA polymerase eta (Homo sapiens), Q9Y253; recombinant Pol eta, fluorescent DNA replication assay; Potency, µM (doses to about 114 µM), without a hit: at the highest dose activity change, negative = inhibition, most hits filed as inhibitors; 390,000 tested, 1.2% active; further: potency means the concentration at half of the fitted maximal effect; on the % scale 0 is the no-effect control and ±100 the full control effect
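Fluorescent replication assay: 50 nM final substrate added after a 15 min room-temperature compound preincubation with 10 nM enzyme. Signal taken at 0 min and again at 10 min.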
Pol iota inh – qHTS for Inhibitors of Polymerase Iota; DNA polymerase iota (Homo sapiens), Q9UNA4; 390,000 tested, 1% active; Pol iota fluorescent replication assay, 10 min; Potency, µM (titrated, usually from 115 µM), for inactives: at the highest dose activity, negative = inhibition, most hits filed as inhibitors; further: potency means the concentration at half of the fitted maximal effect
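Pol iota at 10 nM preincubated 15 min with compounds at room temperature; reaction started with fluorescent substrate, 50 nM final. Fluorescence read kinetically at 0 and 10 min; buffer-only wells as negative control.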
POLB inh – qHTS Assay for Inhibitors of DNA Polymerase Beta | P06746 | Pol beta primer extension/strand displacement, fluorescence kinetic | Potency, µM (top dose mostly 114 µM), inactives show at the highest dose activity change, negative = inhibition, hits mostly inhibitors | 340,000 tested, 1.3% active | AID 485314, 2010; further: potency means the concentration at half of the fitted maximal effect; on the % scale 0 is the no-effect control and ±100 the full control effect
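Values derive from four-parameter Hill fits of normalized kinetic data: reads at 0 and 10 min following addition of 50 nM substrate to 10 nM Pol beta preincubated 15 min with compound.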
POLK inh – qHTS for Inhibitors of Polymerase Kappa | AID 588579, 2011 | 400,000 tested, 0.53% active | Potency, µM (series often up to 107 µM), inactives show top-dose activity, negative = inhibition, usual class: inhibitors | DNA polymerase kappa (Homo sapiens), Q9UBT6 | purified Pol kappa, fluorescent DNA synthesis assay, 10 min; further: potency means the concentration at half of the fitted maximal effect; on the % scale 0 is the no-effect control and ±100 the full control effect
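First, compounds were pin-transferred onto 10 nM Pol kappa. After 15 min at room temperature, substrate was added to 50 nM final. Fluorescence was then measured kinetically at 0 and 10 min.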
WRN helicase inh – qHTS for Inhibitors of WRN Helicase; Bifunctional 3'-5' exonuclease/ATP-dependent helicase WRN (Homo sapiens), Q14191; WRN helicase unwinding, fluorescent forked duplex, kinetic; Potency, µM (titrated, usually from 114 µM), without a hit: top-dose activity change, negative = inhibition, hits mostly inhibitors; 360,000 tested, 0.46% active; AID 651768, 2012; further: potency means the concentration at half of the fitted maximal effect; on the % scale 0 is the no-effect control and ±100 the full control effect; nearly all actives have a fitted effect of over 55% in size
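Screening of the MLSMR collection measured strand separation of a quenched forked DNA duplex (100 nM) by 20 nM WRN with 2 mM ATP, all final. Compounds were preincubated with enzyme 15 min at room temperature.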
PI5P4K alpha inh – qHTS for Inhibitors of phosphatidylinositol 5-phosphate 4-kinase (PI5P4K); Phosphatidylinositol 5-phosphate 4-kinase type-2 alpha (Homo sapiens), P48426; PI5P4Kalpha enzyme, ADP-Glo luminescence, 60 min; hits give low values; max response, %; 330,000 tested, 1.2% active; AID 652105, 2013; active means max response of -50% or lower; inconclusive means between -30% and -50%; inactive means -30% or higher; further: value at the top dose of about 77 µM; on the % scale 0 is the no-effect control and ±100 the full control effect
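ADP-Glo luminescence end-point after a 60 min room-temperature kinase reaction. PI5P4Kalpha and substrate in HEPES pH 7.4 buffer with EGTA, 0.1% CHAPS and 5% DMSO; ATP at 5 microM final.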
* marks the source's active call; other numbers are inactive results; u = inconclusive; x = no result given; [ ] = remark or other dose. Compounds with a hit are over-represented: about 2.8% of the library has one in this group of screens. Unless noted, the call rests on the fitted dose curve; in most records, active means well fitted curve in the direction sought with a large enough effect; inconclusive means small, poorly fitted or top-dose-only effect, or another doubt; inactive means no such curve, though single readings can be large; an effect the other way counts as inactive or inconclusive.

SMILES	POLH inh	Pol iota inh	POLB inh	POLK inh	WRN helicase inh	PI5P4K alpha inh
O=C1C2C3C=CC(C4CC34)C2C(=O)N1/N=C/c1ccc(-c2ccc(Cl)cc2[N+](=O)[O-])o1 (stereo not drawn)	-17%	3%	0%	-10%	-12%	-1
CN1CCN(C2=CC3=CC(=C(C#N)C#N)CCC3CC2)CC1 (stereo not drawn)	-5%	89µM*	0%	-4%	-6%	2
NNC(=O)c1ccc2[nH]c3c(c2c1)CCCC3	-17%	-10%	4%	11%	0%	-5
CCCN(CCC)c1ccc(/C=C/c2sc3ccccc3[n+]2CCCCI)cc1	x	79µM*	x	u	x	x
O=C(OCc1ccccc1)N1CCCCC1c1c(Cl)cccc1Br (stereo not drawn)	x	x	x	x	-1%	7
Cc1cccc2c(=O)[nH]c3c(-c4nc(-c5ccc(Cl)cc5)cs4)c(O)cn3c12	x	u	x	-15%	x	x
CNS(=O)(=O)c1cc(N)ccc1C	-6%	0%	38%	-5%	-3%	10
COc1ccc(OC)c(CNC(=O)Cn2nc(C)c3nn(-c4ccc(Cl)cc4)c(C)c3c2=O)c1	-16%	21%	-21%	-4%[60.1 µM]	x	x
CCOc1ccc(C(=O)N2CCN(Cc3cc(=O)n4nc(-c5ccccc5Cl)sc4n3)CC2)cc1	-7%	16%	15%	-13%[60.1 µM]	x	x
CC(C)(C)OC(=O)N1CCC(C(=O)Nc2ccc(C(=O)N3CCCCC3)cc2)CC1	-14%	2%	x	-12%	6%	-1
Cc1ccccc1C(=O)Nc1cccc(NC(=O)c2ccc(C(C)(C)C)cc2)c1	-9%	u	9%	u	x	x
O=c1c(Cl)c(N/N=C/c2ccc(Br)cc2)cnn1-c1ccccc1	u	u	18µM*	u	u	-4
O=C(O)CSc1ncnc2sc3c(c12)CCCC3	-3%	43%	-6%	-1%	u	-58*
Cc1c(-c2nsc(NC(=O)c3cccs3)n2)nnn1-c1ccc(Cl)cc1	u	u	20µM*	-44%	x	x
Cc1cc(=O)[nH]c(/N=C(\N)Nc2cccc3ccccc23)n1	u	u	22µM*	-4%	-33%	3
O=C(N/N=C/c1coc2ccccc2c1=O)c1ccncc1	-3%	36%	23%	2%	-2%	-16
O=C(c1ccccc1)c1cc(Cl)ccc1N1C(=O)C=CC1=O	-6%	19%	-15%	-6%	14µM*	-66*
Cc1ccc(S(=O)(=O)NCC(=O)N(CC(=O)NCc2ccco2)Cc2ccco2)cc1	56µM*	u	1%	u	-7%[11.6 µM]	1
CCc1ccc2c(c1)c(=O)c(C(=O)c1ccccc1)cn2CC(=O)Nc1ccc(C)c(Cl)c1	u	-2%	2.8µM*	-19%	x	x
COC(=O)c1cc(O)cc(OC)c1C(=O)c1c(O)cc(C)cc1O	35µM*	71µM*	u	u	-6%[11.6 µM]	2
O=C1CC(SC(=S)C2CCCC2=O)C(=O)N1 (stereo not drawn)	7.1µM*	x	x	x	35µM*	-80*
O=C(NNC(=O)C1[C@H]2CCCC[C@@H]12)c1ccc(=O)oc1 (stereo partly drawn)	u	22µM*	79µM*	u	-2%[11.6 µM]	2
CCOC(=O)c1sc(Nc2nc3cc4c(cc3s2)OCO4)cc1C	u	11%	35µM*	-5%	-15%	8
